Screening results from PubChem BioAssay.
Luc counter: Counterscreen for Luciferase (Kinase-Glo TM) Inhibition; Kinase-Glo luciferase, ATP luminescence, 8 min; Potency, µM (top dose mostly 38.3 µM), for inactives: top-dose activity change, negative = inhibition, actives largely listed as inhibitors; Luciferin 4-monooxygenase (Photuris pensylvanica), Q27757; 0.28% of 200,000 active; note: nearly all actives have a fitted effect of over 60% in size
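Light output from Kinase-Glo luciferase with luciferin and 10 uM ATP in 50 mM imidazole pH 7.2, KCl, MgCl2, Tween 20, BSA; compound pin-delivered, 8-min ambient incubation, then luminescence read.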
VP16 counter: VP16 counterscreen qHTS for inhibitors of ROR gamma transcriptional activity; Potency, µM (doses to about 53.6 µM), for inactives: at the highest dose activity, negative = inhibition, hits mostly inhibitors; 3.5% of 310,000 active; AID 2546, 2010; Drosophila S2 Gal4-VP16 UAS-luciferase, luminescence, 20 h;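 note: Gal4-VP16 expression switched on by copper sulfate through the metallothionein promoter; nearly all actives have a fitted effect of over 50% in size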
RORg inh: qHTS for inhibitors of ROR gamma transcriptional activity; Nuclear receptor ROR-gamma (Mus musculus), P51450; Drosophila S2 Gal4-RORgamma UAS-luciferase reporter, 20 h; 5.4% of 310,000 active; Potency, µM (doses to about 53.6 µM), inactives show at the highest dose activity change, negative = inhibition, most hits filed as inhibitors; note: nearly all actives have a fitted effect of over 60% in size
Target sequence (P51450 whole entry, looked up, the tested form may be a part): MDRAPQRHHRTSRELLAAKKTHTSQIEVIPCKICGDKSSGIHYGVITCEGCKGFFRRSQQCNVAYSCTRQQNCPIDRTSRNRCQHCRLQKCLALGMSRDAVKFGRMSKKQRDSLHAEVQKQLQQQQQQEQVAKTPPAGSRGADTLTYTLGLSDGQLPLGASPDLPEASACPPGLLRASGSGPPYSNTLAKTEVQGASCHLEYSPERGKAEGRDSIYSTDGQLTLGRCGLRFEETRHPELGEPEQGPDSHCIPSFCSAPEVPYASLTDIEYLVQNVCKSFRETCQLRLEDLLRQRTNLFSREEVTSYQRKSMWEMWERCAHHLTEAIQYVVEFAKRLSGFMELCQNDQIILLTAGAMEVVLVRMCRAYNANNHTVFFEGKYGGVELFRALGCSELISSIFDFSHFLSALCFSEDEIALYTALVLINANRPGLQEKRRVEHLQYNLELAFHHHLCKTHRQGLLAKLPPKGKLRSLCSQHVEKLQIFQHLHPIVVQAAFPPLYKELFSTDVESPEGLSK
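Drosophila Schneider cells stably carrying a metallothionein-driven Gal4 DBD–ROR gamma fusion and a UAS-Photinus luciferase reporter were exposed to compound for 1 hr, then induced with copper sulfate (700 uM final) for 20 hr at ambient temperature before luminescence reading.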
Active calls of the source: *; u = inconclusive; x = no result shown; [ ] = dose if it differs, or a comment. Hits are enriched below; roughly 6.4% of the tested compounds scored in any of these assays. Calls come from the whole dose curve; as a rule, active = well fitted curve in the direction sought with a large enough effect; inconclusive = small, poorly fitted or top-dose-only effect, or another doubt; inactive = no such curve, though single readings can be large; an effect the other way counts as inactive or inconclusive. % is set by controls: 0 for no effect and ±100 for the full control effect; potency is the fitted concentration of half-maximal effect.

SMILES	Luc counter	VP16 counter	RORg inh
CC(C)CN(C(=O)COC(=O)c1cccn1C)c1c(N)n(Cc2ccccc2)c(=O)[nH]c1=O	x	-2%	-2%
CCOC(=O)c1ccc(NC(=S)N2CCN(C(=O)C3CCCO3)CC2)cc1 (centres undefined)	x	4%	-11%
COc1ccc(N2CCN(C(=O)c3ccc(Br)o3)CC2)cc1	x	21%	-17%
CCCNC(=O)c1ccc(Cl)cc1Cl	x	4%	25%
CCOc1cc(C2C(C#N)=C(N)OC(C)=C2C(C)=O)c(Br)c(Br)c1OC(C)C (centres undefined)	-1%	13µM*	u
CCCCc1ccc(NC(=S)NCCN2CCOCC2)cc1	-2%	u	10µM*
Cc1cc(OCCn2ccnc2)cc(C(C)C)c1	0%	2%	-34%
Clc1ccc(COn2c(-c3ccccc3)nc3ccccc32)cc1	2%	u	10µM*
Cc1nnc(N2CCC(C(=O)N3CCCCCC3)CC2)c2nn(-c3ccc(Cl)cc3)c(C)c12	x	-10%	2%
S=C(c1ccc(Br)cc1)N1CCCC1	x	2%	-14%
CN(C)c1ccc(/C=N/NC(=O)c2ccco2)cc1	u	-29%	-35%
COc1ccc(NC(=S)NNC(=O)OC(C)(C)C)cc1OC	1%	-3%	-40%
CCNC(=S)NNC(=O)c1cc(-c2cccc(OCC)c2)nc2ccccc12	-5%	u	13µM*
COc1ccc2nc(-c3ccc(N(C)C)cc3)sc2c1	x	5µM*	0.63µM*
C/C(=N\NC(=O)C1CCCC1)c1ccc(Cl)cc1Cl	x	-12%	16%
CCc1ccccc1NC(=O)CCS(=O)(=O)c1ccc(OC)cc1	x	3%	-4%
O=C(Cn1cnc2scc(-c3ccc(Br)cc3)c2c1=O)N1CCOCC1	-1%	-4%	22%
CCOC(=O)c1c(NC(=O)C(=O)N/N=C/c2ccccc2OC)sc2c1CCCCC2	4%	-4%	-8%
Cc1ccc(-c2nn(-c3cc(N4CCNCC4)ccc3[N+](=O)[O-])c(=O)c3ccccc23)cc1	1%	-7%	-12%
CCn1c(O)c(N=N)c2ccccc21	6%	-19%	16%
S=c1[nH]ncn1/N=C/c1cccc(Oc2ccccc2)c1	2%	7.1µM*	2.8µM*
Fc1ccc(NC(=S)NCc2ccccc2Cl)cc1	-3%	14µM*	7.1µM*
COc1ccc(/C=N/NC(=O)c2cccc([N+](=O)[O-])c2)cc1OS(=O)(=O)c1ccc(C)cc1	6%	u	4µM*
O=C(Nc1ccccc1)c1ccc(CN2CCc3ccccc3C2)cc1	-5%	20%	37%
NNC(=O)c1cccc(COc2cccc(Br)c2)c1	0%	u	13µM*
SMILES	Luc counter	VP16 counter	RORg inh
Cc1ccc(-c2ccc(/C=N/NC(=S)Nc3ccccc3)o2)cc1[N+](=O)[O-]	-1%	13µM*	0.89µM*
O=C(CSc1nnc(-c2ccncc2)s1)Nc1ccccc1	x	2%	-4%
CCOC(=O)C1=C(C)Nc2nnnn2C1c1cccc(OC)c1OC (centres undefined)	x	2%	43%
Cc1cccc(NC(=O)c2cnc3sccn3c2=O)c1	x	-13%	-22%
COCc1nnc(NC(=O)c2ccc(S(=O)(=O)N3CCCC3)cc2)o1	x	11µM*	4.5µM*
CC(C)(C)C(=O)NC(=S)Nc1ccc(Cc2ccncc2)cc1	x	13µM*	13µM*
S=C(Nc1ccc2nsnc2c1)N1CCCC1	-28%	11µM*	7.9µM*
CCc1ccc(N(CC(=O)NCC2CCCO2)C(=O)CCC(=O)Nc2nccs2)cc1 (centres undefined)	x	5%	0%
C[C@H](NC(=O)c1nc[nH]c1C(=O)N[C@@H](Cc1ccccc1)C(=O)OC(C)(C)C)c1ccccc1	x	11µM*	7.1µM*
Cc1ccnc(N2C(=O)c3ccccc3C2Nc2cccc(C)c2C)c1 (centres undefined)	-2%	-7%	37%
COc1cccc(-c2cccc(NC(=O)C3CCN(C4CCOCC4)CC3)c2)c1	x	0%	-20%
COc1cccc(C2=NOC(C(=O)Nc3cccnc3Cl)C2)c1 (centres undefined)	9%	-10%	-1%
COc1ccc(-c2nc(-c3ccccc3)c(-c3cc([N+](=O)[O-])ccc3C)[nH]2)cc1O	4%	u	u
Clc1ccccc1-c1nnc(-c2ccc3c(c2)OCO3)o1	u	-24%	-36%
Cn1c(/C(C#N)=C(\O)c2ccc(S(=O)(=O)N3CCCCC3)cc2)nc2ccccc21	-5%	10µM*	4.5µM*
O=C(O)c1ccc(S(=O)(=O)N2CCCc3ccccc32)cc1	x	-2%	10%
C/C(=N\NC(=O)c1cccc(Br)c1)c1ccc(Br)cc1	-6%	u	u
O=C(O)[C@@H](O)[C@@H](O)[C@@H](O)[C@@H](O)c1nc2ccccc2s1	-6%[7.66 µM]	x	x
CCOC(=O)N1CCN(CCC(=O)Nc2ccc(F)c(F)c2)CC1	x	-8%	-18%
O=C(NCCN1CCOCC1)c1cc(Cl)ccc1Cl	x	1%	4%
COc1ccc(CC(=O)NNC2=Nc3cccc4cccc2c34)cc1OC	x	-21%	u
N#Cc1c2c(c(Nc3ccc(O)cc3)n3c1nc1ccccc13)CCC2	2%	-6%	-21%
Cc1cc(C)n(CC(=O)N2CCCC(N3CCN(c4ccc(F)cc4)CC3)C2)n1 (centres undefined)	x	1%	0%
COc1cccc(-n2c([S-])c(C(=O)Nc3ccc(C(F)(F)F)cc3)[n+]3ccccc23)c1	0%	-26%	-2%
Cc1cc(C(=O)c2ccccc2)c(NC(=O)CCl)s1	1%	-99%	-12%[10 µM]
SMILES	Luc counter	VP16 counter	RORg inh
CNc1nc(-c2ccccc2)[n+](-c2ccc(C)cc2)s1	x	7.1µM*	7.9µM*
COc1ccc(CCNC(=O)C(=O)NCc2cccs2)cc1OC	2%	3%	22%
CCC(C(=O)Nc1ccncc1)c1ccccc1 (centres undefined)	1%	13µM*	u
Cc1ccc(CNS(=O)(=O)c2c(C)[nH]c(=O)[nH]c2=O)cc1	x	-7%	-14%
O=C(N/N=C/c1ccccc1OC(=O)c1ccc2c(c1)OCO2)c1cccc(F)c1	0%	u	13µM*
Cc1ccc(NC(=O)CN2C(=O)NC3(CCCC3)C2=O)c(Cl)c1	x	-2%	0%
CCc1cc(-c2oncc2-c2ccc(OC)cc2)c(O)cc1OC	x	14µM*	u
CC(=O)Nc1ccc2sccc2c1	1%	-9%	31%
O=C(O)[C@@H]1CCN(Cc2oc(CO)cc(=O)c2O)C1	-5%[7.66 µM]	x	x
CC(C)C(=O)SCCCCCCC(=O)Nc1nc(-c2ccccc2)cs1	x	u	-7%
CC(C)(C)c1cc(C(=O)NNc2cc(C(F)(F)F)ccc2Cl)n(Cc2ccccc2)n1	x	8.9µM*	u
CC(=O)Oc1ccc(C(=O)Nc2cc(C)on2)cc1	x	4%	17%
O=C1c2oc3ccc(F)cc3c(=O)c2C(c2ccccc2)N1CC1CCCO1 (centres undefined)	-3%	0%	-4%
COc1ccccc1CNC(=O)[C@H](C)NC(=O)C1CCN(C(=O)[C@@H](N)C(C)C)CC1	x	-2%	0%
Cc1ccc(NC(=O)CCNS(=O)(=O)c2ccc(OC(F)(F)F)cc2)c(O)c1	x	-1%	14%
Cc1ccc(C(=O)NC(=S)NCc2ccco2)cc1	-1%	u	10µM*
C[N+]1(NCC[N@@+]2(C)CCc3ccccc3C2)CCCCC1	-1%[7.66 µM]	x	x
